For 19 compounds, growth inhibition, inhibition and outcome results are on record in PubChem BioAssay.

Unmarked numbers belong to inactive results. For some assays here: Entries with a potency or affinity are not part of this list. The source made the active and inactive calls. Unless noted, the rule behind the calls is not given here.

A short description of experiment [1]: antimalarial activity against Dd2 strain (AID 2302;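 active = growth inhibition above 50% at the single 2 µM test dose, taken to imply half-maximal potency below 2 µM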;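 note: 0% = DMSO untreated growth and 100% = chloroquine plus artemisinin killed control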). The conditions noted are these: P. falciparum Dd2 in RBCs, LDH growth readout, 72 h; at 2 µM; hits give high values.
Experiment [2] can be described thus: human hepatoma cell viability loss – ATP luminescence, cytotoxicity control for P. falciparum antimalarial project, primary screen (AID 2303;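 active = inhibition above 50%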;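 note: 0% = DMSO wells and 100% = digitonin-killed cells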). The conditions noted are these: HepG2 viability, 24-48 h, at 10 µM, hits give high values.
Experiment [3] has as its target L-lactate dehydrogenase (Plasmodium falciparum (isolate CDC / Honduras)) (UniProt Q27743). As to the kind of experiment: PfLDH activity inhibition – cell lysate, 3D7 strain, counter-screen for P. falciparum growth inhibition project (AID 2304).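 Note: 0% = vehicle and 100% = reference inhibitor.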 As to conditions: P. falciparum 3D7 crude extract, LDH APAD/NBT absorbance; at 2 µM; hits give high values. (In general: The purpose of a counterscreen is to sort out artefacts and off-target activity.)

Experiment [4] in a line: inhibition of 3D7 malaria parasite growth – strain 3D7 (AID 2306).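 Note: 0% = DMSO wells and 100% = chloroquine plus artemisinin control wells.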 The conditions noted are these: P. falciparum 3D7 erythrocytic growth, LDH absorbance, 72 h; at 2 µM; hits give high values.
For experiment [5], the target named is Calcium-dependent protein kinase 1 (Plasmodium falciparum (isolate 3D7)) (UniProt P62344). The experiment can be described thus: PfCDPK1 kinase inhibitors, biochemical, TCAMS library (AID 1159585; cut-off not given, nearly all actives have IC50 up to about 0.98 µM;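 note: inhibitors leave more ATP so luminescence rises with inhibition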). As to conditions: recombinant PfCDPK1, Kinase-Glo ATP depletion luminescence. In general terms: In Kinase-Glo more light means more ATP remaining.
In experiment [6] the target is Plasmodium falciparum protein kinase 6 (PK6, PF3D7_1337100) (UniProt Q8IDW1). The experiment can be described thus: PfPK6 kinase inhibitors, biochemical, TCAMS library (AID 1159586). The conditions noted are these: recombinant PfPK6, Kinase-Glo ATP depletion luminescence.
The target of experiment [7] is Protein kinase 7 (PK7), Plasmodium falciparum 3D7 (PF3D7_0213400) (UniProt Q7YTF7). As to the kind of experiment: inhibition of Plasmodium PK7 catalytic activity – biochemical, TCAMS antimalarial set, Kinase-Glo luminescence (AID 1159587). The conditions noted are these: recombinant PfPK7, Kinase-Glo ATP depletion luminescence.
Experiment [8] addresses Calcium-dependent protein kinase 4 (Plasmodium falciparum (isolate 3D7)) (UniProt Q8IBS5). The experiment can be described thus: PfCDPK4 kinase inhibitors, biochemical, TCAMS library (AID 1159588; cut-off not given, nearly all actives have IC50 up to about 0.91 µM). The conditions noted are these: recombinant PfCDPK4, Kinase-Glo ATP depletion luminescence.

Chain of Calcium-dependent protein kinase 4 (Plasmodium falciparum (isolate 3D7)) (Q8IBS5 whole entry, looked up): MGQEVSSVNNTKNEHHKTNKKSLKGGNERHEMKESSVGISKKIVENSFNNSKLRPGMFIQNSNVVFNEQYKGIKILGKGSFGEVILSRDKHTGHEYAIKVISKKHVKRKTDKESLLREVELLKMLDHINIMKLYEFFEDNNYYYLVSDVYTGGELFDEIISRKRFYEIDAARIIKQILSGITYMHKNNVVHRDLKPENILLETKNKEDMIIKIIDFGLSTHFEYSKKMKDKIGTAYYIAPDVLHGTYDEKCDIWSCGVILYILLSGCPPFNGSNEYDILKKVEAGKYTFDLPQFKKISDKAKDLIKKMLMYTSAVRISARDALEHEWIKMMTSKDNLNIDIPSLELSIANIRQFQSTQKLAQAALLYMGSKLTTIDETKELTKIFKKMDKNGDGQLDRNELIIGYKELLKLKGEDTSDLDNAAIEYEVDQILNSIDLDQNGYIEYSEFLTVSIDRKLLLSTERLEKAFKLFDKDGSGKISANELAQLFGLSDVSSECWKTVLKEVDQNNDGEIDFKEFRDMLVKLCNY
Chain of Protein kinase 7 (PK7), Plasmodium falciparum 3D7 (PF3D7_0213400) (Q7YTF7 1-343): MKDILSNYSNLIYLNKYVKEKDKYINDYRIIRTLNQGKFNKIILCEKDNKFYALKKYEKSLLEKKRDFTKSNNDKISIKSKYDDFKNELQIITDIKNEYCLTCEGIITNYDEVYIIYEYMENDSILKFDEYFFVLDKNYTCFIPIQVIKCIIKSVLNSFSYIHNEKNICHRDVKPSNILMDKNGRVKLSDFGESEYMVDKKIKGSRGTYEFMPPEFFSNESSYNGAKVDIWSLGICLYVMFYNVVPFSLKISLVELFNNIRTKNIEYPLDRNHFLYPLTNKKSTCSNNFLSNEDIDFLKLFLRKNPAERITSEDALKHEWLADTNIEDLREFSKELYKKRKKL
Chain of Plasmodium falciparum protein kinase 6 (PK6, PF3D7_1337100) (Q8IDW1 1-305): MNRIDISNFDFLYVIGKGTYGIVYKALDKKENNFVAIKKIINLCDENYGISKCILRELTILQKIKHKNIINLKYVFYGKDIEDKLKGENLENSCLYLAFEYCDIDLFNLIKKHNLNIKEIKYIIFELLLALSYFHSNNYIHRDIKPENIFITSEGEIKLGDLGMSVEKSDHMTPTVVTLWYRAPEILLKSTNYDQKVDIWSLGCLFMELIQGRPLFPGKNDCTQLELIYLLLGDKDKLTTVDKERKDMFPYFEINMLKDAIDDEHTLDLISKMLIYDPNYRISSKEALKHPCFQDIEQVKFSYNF
Chain of L-lactate dehydrogenase (Plasmodium falciparum (isolate CDC / Honduras)) (Q27743 whole entry, looked up): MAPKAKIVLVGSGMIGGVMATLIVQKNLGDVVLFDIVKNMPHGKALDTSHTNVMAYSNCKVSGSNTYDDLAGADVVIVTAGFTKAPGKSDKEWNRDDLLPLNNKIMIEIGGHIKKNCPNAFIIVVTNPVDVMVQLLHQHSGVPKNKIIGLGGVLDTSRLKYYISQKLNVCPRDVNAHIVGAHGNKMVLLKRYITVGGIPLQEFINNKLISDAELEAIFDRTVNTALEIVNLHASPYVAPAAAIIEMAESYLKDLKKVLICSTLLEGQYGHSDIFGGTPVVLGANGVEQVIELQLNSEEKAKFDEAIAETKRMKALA
Chain of Calcium-dependent protein kinase 1 (Plasmodium falciparum (isolate 3D7)) (P62344 whole entry, looked up): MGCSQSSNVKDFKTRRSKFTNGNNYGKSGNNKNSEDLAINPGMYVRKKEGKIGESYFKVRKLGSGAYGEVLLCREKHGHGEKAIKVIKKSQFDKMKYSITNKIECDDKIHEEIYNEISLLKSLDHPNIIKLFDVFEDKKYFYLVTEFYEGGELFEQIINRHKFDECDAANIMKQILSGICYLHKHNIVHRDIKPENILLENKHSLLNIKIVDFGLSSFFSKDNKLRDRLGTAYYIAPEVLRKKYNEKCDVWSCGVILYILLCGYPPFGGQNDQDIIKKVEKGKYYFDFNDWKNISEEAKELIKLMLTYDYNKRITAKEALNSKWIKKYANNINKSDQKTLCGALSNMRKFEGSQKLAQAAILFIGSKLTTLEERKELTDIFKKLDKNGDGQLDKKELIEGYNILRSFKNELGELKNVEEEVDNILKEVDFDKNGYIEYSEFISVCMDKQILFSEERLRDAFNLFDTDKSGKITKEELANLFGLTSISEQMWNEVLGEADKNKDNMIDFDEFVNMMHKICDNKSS

`CN(C)CCNCc1ncsc1-c1ccc2c(Nc3ccc(F)cc3Cl)ccnc2c1`: the growth inhibition in experiment [1] was 95% (active); in experiment [4], 100% (active). Besides, the inhibition was -1% in experiment [2] and 0% in experiment [3]. For the same compound, the outcome in experiment [5], in experiment [6], in experiment [7] and in experiment [8] was inactive.
On to `COc1cccc(OC2CCN(C(=O)c3cc(C(C)(C)C)nn3Cc3ccccc3)CC2)c1`, for which the growth inhibition was 98% (active) in experiment [1] and 102% (active) in experiment [4]. Also, the inhibition in experiment [2] and in experiment [3] was 3% each time. The result in experiment [5], in experiment [6], in experiment [7] and in experiment [8] was inactive.
Consider `COc1ccccc1NC(=O)CSc1nc2cccnc2n1-c1ccccc1OC`, for which the growth inhibition in experiment [1] was 91% (active); in experiment [4], 94% (active). The results for the inhibition in experiment [2] and in experiment [3] were -4% and -3%, respectively. Also, the result in experiment [5], in experiment [6], in experiment [7] and in experiment [8] was inactive.
Consider `CC(C)(C)CNc1noc(-c2sccc2Br)n1`, for which the growth inhibition is 71% (active) in experiment [1] and 82% (active) in experiment [4]. In addition, the inhibition in experiment [2] is 4%; in experiment [3] it was -7%. The result in experiment [5], in experiment [6], in experiment [7] and in experiment [8] was inactive.
Take `Cc1cccc(OC2CCN(c3ncc(C(=O)NCCCN4CCCC4=O)cc3Cl)CC2)c1`: the growth inhibition in experiment [1] was 95% (active); in experiment [4] it was 96% (active). Moreover, the results for the inhibition in experiment [2] and in experiment [3] were 7% and -2%, respectively. Moreover, the outcome in experiment [5], in experiment [6], in experiment [7] and in experiment [8] was inactive.
With `COc1ccccc1CNc1ccnc(N2CC(Oc3ccc(F)cc3)C2)n1`, the growth inhibition in experiment [1] is 95% (active); in experiment [4], 97% (active). The values for the inhibition in experiment [2] and in experiment [3] were 2% and -4%, respectively. Besides, the result in experiment [5], in experiment [6], in experiment [7] and in experiment [8] was inactive.
Regarding `CCOC(=O)c1cc(Cl)cc(Cl)c1OCCCON1C(N)=NC(N)=NC1(C)C`, the growth inhibition was 97% (active) in experiment [1] and 93% (active) in experiment [4]. Besides, the values for the inhibition in experiment [2] and in experiment [3] were 70% (active) and -6%, respectively. Also, the outcome in experiment [5], in experiment [6], in experiment [7] and in experiment [8] was inactive.
Turning to `CS(=O)(=O)CCNCc1nc(-c2ccc3c(Nc4ccc(Oc5ccccn5)cc4)ccnc3c2)cs1`, the growth inhibition was 89% (active) in experiment [1] and 100% (active) in experiment [4]. The inhibition in experiment [2] is 9%; in experiment [3], -1%. Further, the result in experiment [5], in experiment [6], in experiment [7] and in experiment [8] was inactive.
In the case of `CC(C)CNCc1ccc(-c2cccc(CN(CCN(C)C)C(=O)NCCc3ccccc3)c2)cc1`, the growth inhibition in experiment [1] was 37%; in experiment [4], 91% (active). Besides, the values for the inhibition in experiment [2] and in experiment [3] were 33% and -6%, respectively. In addition, the result in experiment [5], in experiment [6], in experiment [7] and in experiment [8] was inactive.
On to `Cc1cccc(N2C(N)=NC(N)=NC2(C)C)c1C`, for which the growth inhibition is -2% in experiment [1] and 90% (active) in experiment [4]. The figures for the inhibition in experiment [2] and in experiment [3] were -2% and -6%, respectively. For the same compound, the result in experiment [5], in experiment [6], in experiment [7] and in experiment [8] was inactive.
Take `COc1ccccc1CCNc1nc(C)cc(N[C@@H](Cc2ccccc2)C(=O)NCCc2ccccc2)n1`: the growth inhibition in experiment [1] is 89% (active); in experiment [4] it was 100% (active). Moreover, the figures for the inhibition in experiment [2] and in experiment [3] were 16% and -3%, respectively. Moreover, the result in experiment [5], in experiment [6], in experiment [7] and in experiment [8] was inactive.
Take `COc1ccc(CC2(CO)CCN(Cc3ccc(O)c(Cl)c3)CC2)cc1`: the growth inhibition in experiment [1] is 14%; in experiment [4], 98% (active). The inhibition in experiment [2] was -6%; in experiment [3], -2%. For the same compound, the result in experiment [5], in experiment [6], in experiment [7] and in experiment [8] was inactive.
As to `Nc1nccc2ccc(-c3ccc4nccn4c3)cc12`, the growth inhibition was 100% (active) in experiment [1] and 101% (active) in experiment [4]. The inhibition in experiment [2] is 15%; in experiment [3], -2%. The outcome in experiment [5], in experiment [6], in experiment [7] and in experiment [8] was inactive.
`CCOC(=O)c1ccc(NC(=O)Nc2cccc(-c3cccc(-c4nc5c(C)cccc5[nH]4)c3)c2)cc1`: the results for the growth inhibition in experiment [1] and in experiment [4] were 99% (active) and 100% (active), respectively. The inhibition in experiment [2] is 37%; in experiment [3] it was 0%. Also, the result in experiment [5], in experiment [6], in experiment [7] and in experiment [8] was inactive.
Turning to `CC(C)NCc1ccc(-c2ccc(CN3CCCC(c4ccccc4)C3)cc2)c(C(=O)NCC2CCCCC2)c1` (configuration not stated), the growth inhibition in experiment [1] is 53% (active); in experiment [4] it was 97% (active). Besides, the inhibition is 79% (active) in experiment [2] and -3% in experiment [3]. Moreover, the result in experiment [5], in experiment [6], in experiment [7] and in experiment [8] was inactive.
As for `COc1ccc(CNCc2cccc(-c3ccc(-c4nc5ccccc5[nH]4)s3)c2)cc1`, the growth inhibition is 52% (active) in experiment [1] and 90% (active) in experiment [4]. For the same compound, the inhibition in experiment [2] is 14%; in experiment [3] it was 0%. Further, the outcome in experiment [5], in experiment [6], in experiment [7] and in experiment [8] was inactive.
As to `Cc1cccc2[nH]c(-c3ccc(-c4cccc(NC(=O)c5cccc(C(N)=O)c5)c4)cc3)nc12`, the growth inhibition in experiment [1] is 87% (active); in experiment [4], 84% (active). The inhibition was 14% in experiment [2] and -1% in experiment [3]. Besides, the result in experiment [5], in experiment [6], in experiment [7] and in experiment [8] was inactive.
Turning to `Cc1ccc(CN(Cc2ccc(C(=O)N(C)C)cc2)Cc2ccc3c(c2)OCCO3)cc1C`, the values for the growth inhibition in experiment [1] and in experiment [4] were 87% (active) and 91% (active), respectively. In addition, the figures for the inhibition in experiment [2] and in experiment [3] were 10% and 0%, respectively. For the same compound, the result in experiment [5], in experiment [6], in experiment [7] and in experiment [8] was inactive.
As for `CN1CCC(N2CCN(Cc3cccc(-c4ccc(-c5nc6ccc(F)cc6[nH]5)cc4)c3)CC2)CC1`, the growth inhibition in experiment [1] and in experiment [4] was 100% (active) each time. Moreover, the inhibition in experiment [2] is 92% (active); in experiment [3], 3%. The result in experiment [5], in experiment [6], in experiment [7] and in experiment [8] was inactive.

As a reminder, the inhibition is the relative decrease from the control value, in per cent.
